From PubChem
An excerpt weighted towards active compounds, which were near 7.3% of everything screened.
AmpC inh detg = inhibitors of E. coli AmpC beta-lactamase with detergent; P00811; 370,000 tested, 0.041% active; Potency, µM (highest dose often 114 µM), actives largely listed as inhibitors; AID 485294; AmpC hydrolysis of nitrocefin, absorbance 480 nm, 0.01% Triton; also: nearly all actives have a fitted effect of over 25% in size
Target sequence (P00811 whole entry, looked up): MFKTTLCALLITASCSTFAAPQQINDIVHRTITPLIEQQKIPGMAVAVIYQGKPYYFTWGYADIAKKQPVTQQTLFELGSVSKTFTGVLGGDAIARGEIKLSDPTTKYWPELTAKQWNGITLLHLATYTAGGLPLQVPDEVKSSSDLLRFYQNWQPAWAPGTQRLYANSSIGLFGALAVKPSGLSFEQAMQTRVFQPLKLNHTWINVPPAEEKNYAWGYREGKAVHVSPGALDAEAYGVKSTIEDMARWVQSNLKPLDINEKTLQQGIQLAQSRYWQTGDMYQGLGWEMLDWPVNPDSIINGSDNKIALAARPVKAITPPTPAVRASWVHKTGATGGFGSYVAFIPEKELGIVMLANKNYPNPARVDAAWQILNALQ
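20 mM phosphate pH 7.0 + 0.01% (detergent screen) or 0.0001% Triton X-100; 5.3 nM AmpC reagent; cpd preinc 15 min RT; nitrocefin (800 uM stock) to start; A480 q20 s × 4 min; Activity was normalised to no-enzyme and no-compound control wells.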
AmpC inh no detg = AmpC beta-lactamase inhibition without detergent | Potency, µM (titrated, usually from 57.1 µM), most hits filed as inhibitors | 330,000 tested, 0.52% active | AmpC nitrocefin hydrolysis, absorbance 480 nm, 0.0001% Triton | AID 485341 | P00811; also: nearly all actives have a fitted effect of over 20% in size
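AmpC (5.3 nM in the dispensed reagent) in 20 mM phosphate pH 7.0 with 0.01% (detergent screen) or 0.0001% Triton X-100 was preincubated with compounds for 15 min at room temperature. Nitrocefin was then added from an 800 uM solution, and hydrolysis was followed at 480 nm.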
FMDV antiviral = foot and mouth disease virus antiviral activity; FMDV antiviral cell-based qHTS; Potency, µM (highest dose often 57.9 µM), usual class: inhibitors; 410,000 tested, 1.2% active; calls by dose curve; tested in HEK293T cells; also: read-out not given here; nearly all actives have a fitted effect of over 45% in size
HCV inhibitor = blocks hepatitis C virus | Potency, µM (doses to about 41.8 µM), usual class: inhibitors | AID 651820 | Huh7.5.1 HCVcc-Cre infection, luciferase reporter, 44 h | 340,000 tested, 3.4% active
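Infectious HCVcc-Cre (~0.5 moi) was added to cells just after compound, with cells seeded 4 h earlier at 1,000 per well. Luciferase activity after 44 h culture reported infection; substrate was incubated 15 min at room temperature before reading.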
HCMV inh = inhibitors of human cytomegalovirus. 410,000 tested, 4.5% active. activity change, negative = inhibition, % at 57.5 µM. HFF cells, HCMV-luciferase reporter, 72 h; hits give low values. AID 1259415; in the data active = activity change below about -60%; inconclusive = no clear call, values can overlap the other calls; inactive = above about -39%
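Two compound doses tested in HFFs infected with HCMV-luciferase, MOI 1 PFU/cell, 72 h at 37C. Lysate luminescence read with OneGlo; data normalized against buffer-only and 10uM Salinomycin inhibitor controls.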
Large screens that a line does not name were inactive. Unless noted, calls follow the shape of the dose curve; as a rule, active = well fitted curve in the direction sought with a large enough effect; inconclusive = small, poorly fitted or top-dose-only effect, or another doubt; inactive = no such curve, though single readings can be large; an effect the other way counts as inactive or inconclusive.

CCCCCCCCCCCCCCCC[N+](C)(C)CCN(Cc1ccc(OC)cc1)c1ncccn1	AmpC inh detg inconclusive, FMDV antiviral 28.2µM, HCV inhibitor 2.82µM (no result: HCMV inh)
FC(F)(F)c1cccc(N2CCN(C(=S)NC3CCCC3)CC2)c1	AmpC inh no detg 0.25µM, FMDV antiviral 20µM, HCV inhibitor 32µM
CCSc1ncc(Cl)c(C(=O)Nc2ccc(S(N)(=O)=O)cc2)n1	HCMV inh -85
C[C@@]12CCOC13C=CC(=O)C=C3CC[C@H]2O (stereo partly drawn)	none (no result: AmpC inh detg, AmpC inh no detg, FMDV antiviral, HCV inhibitor)
CCn1c(SCC(=O)NCCc2ccccc2)nc2c([nH]c3ccccc32)c1=O	none
Cc1ccc(Cl)cc1N1CCN(S(=O)(=O)c2cn(C)c(C)n2)CC1	none (no result: AmpC inh no detg, HCV inhibitor)
Cc1ccc(CNC(=O)C2CCN(S(=O)(=O)Cc3ccccc3)CC2)cc1	none (no result: AmpC inh no detg, HCV inhibitor)
CCOC(=O)[C@]12Cc3cc(OC)ccc3[C@H]1N(Cc1ccccc1)C(=O)c1cc(F)c(F)cc12	none (no result: AmpC inh detg, AmpC inh no detg)
CN1CCc2nc(NC(=O)COc3ccc(C#N)cc3)sc2C1	none
COc1cccc(Nc2ccc3cc(S(=O)(=O)N4CCC(C)CC4)ccc3n2)c1	HCMV inh -86.7 (no result: AmpC inh no detg, HCV inhibitor)
C=CCC[C@H](Cc1ccc(F)cc1)C(=O)OC[C@@H](NC(=O)[C@H](CC=C)CC(=O)NCCO)C(C)(C)C	none (no result: AmpC inh detg)
CC(C)Cn1c(N)c(C(=O)COC(=O)C2Cc3ccccc3CN2S(C)(=O)=O)c(=O)n(C)c1=O (stereo not drawn)	HCV inhibitor 11µM
Cc1ccc(-c2nc(NC(=O)CSc3ncnc4sc5c(c34)CCC(C)C5)ns2)cc1 (stereo not drawn)	none (no result: AmpC inh no detg, HCV inhibitor)
CC(C)c1ccc(NC(=O)c2cc3c(s2)-c2ccccc2SC3)cc1	HCMV inh inconclusive (no result: AmpC inh no detg, HCV inhibitor)
OC(COC(c1ccc(Cl)cc1)c1ccc(Cl)cc1)CN1CCN(c2ccccn2)CC1 (stereo not drawn)	FMDV antiviral inconclusive, HCV inhibitor 8.9µM
CCCNC(=O)c1oc2ccc3c(c2c1C)C=CC(C)(C)O3	HCV inhibitor inconclusive, HCMV inh -61
O=C(Nc1cccc(C(F)(F)F)c1)C1CCCCC1	none
O=C(CCl)NN=C(c1ccccc1)c1ccccc1	FMDV antiviral 25µM, HCMV inh inconclusive
CCc1nccn1CCC(=O)N1CCCC(N2CCN(c3ccccc3C)CC2)C1 (stereo not drawn)	HCV inhibitor inconclusive, HCMV inh -87
CCc1nc(SCC(=O)c2ccc(Cl)s2)c2oc3ccccc3c2n1	HCV inhibitor inconclusive (no result: HCMV inh)
COc1ccc(S[C@]2(C(=O)N3CCCC3)CC(=O)N(c3ccc(OC)cc3)[C@@H]2c2ccc(OC)cc2)cc1	none (no result: AmpC inh detg, AmpC inh no detg, FMDV antiviral, HCV inhibitor)
CCc1cc(-c2[nH]ncc2-c2ccc(OC)cc2)c(O)cc1O	FMDV antiviral 11µM, HCV inhibitor 4µM, HCMV inh -98
Cc1c(C(=O)NCc2ccc3c(c2)OCCO3)sc(=O)n1Cc1ccc2c(c1)OCO2	HCMV inh inconclusive (no result: AmpC inh detg, AmpC inh no detg, HCV inhibitor)
Cc1ccc(Sc2c([N+](=O)[O-])c(=O)n(C)c3ccccc23)cc1	FMDV antiviral 22µM, HCV inhibitor inconclusive
CC(C)(C)c1cc(CCC(=O)NCCc2ccccn2)cc(C(C)(C)C)c1O	HCV inhibitor inconclusive
Cc1nn(Cc2ccccc2Cl)c(C)c1NC(=O)c1cc(-c2ccc(F)cc2)on1	HCV inhibitor 3.55µM
C/C(=N/NC(=O)c1ccccn1)c1ccc(O)cc1	none
CC(=O)c1ccc(-c2nnc(CCC(=O)N3CCCC(C(=O)CC(C)C)C3)o2)s1 (stereo not drawn)	none
Cc1cc(=O)[nH]c2nnc(SCc3ccc(C(F)(F)F)cc3)n12	none (no result: AmpC inh no detg, HCV inhibitor)
CC(C)c1nc2ccc(C(=O)Nc3ccccc3F)cc2o1	FMDV antiviral inconclusive, HCMV inh -63 (no result: AmpC inh no detg, HCV inhibitor)
CC1CCc2sc3ncnc(N4CCOCC4)c3c2C1 (stereo not drawn)	AmpC inh detg inconclusive, FMDV antiviral inconclusive, HCV inhibitor 10µM, HCMV inh inconclusive
O=S(=O)(Cc1ccccc1)Nc1ccccc1	none
CNC(=S)N1N=C(c2ccc(OC)cc2)CC1c1ccc(N(C)C)cc1 (stereo not drawn)	HCV inhibitor 11µM
N#C/C(=C\C=C\c1ccccc1)c1nc(-c2ccc(Cl)cc2)cs1	AmpC inh detg inconclusive, HCMV inh -60
COc1ccc2c(c1)CCC(=O)C(C)CCO2 (stereo not drawn)	none (no result: AmpC inh detg, AmpC inh no detg, FMDV antiviral, HCV inhibitor)
CC(=O)OC1(C(C)=O)CCC2C3CC4OC45CC(O)CCC5(C)C3CCC21C (stereo not drawn)	none (no result: AmpC inh detg, AmpC inh no detg)
